# The whole screen tested about 1,500 compounds, of which about 390 (26%) were called active. These entries were drawn from the full list. Results with a measured potency or affinity are listed apart. Unmarked numbers belong to inactive results. No rule for the calls is given here.
# Biological target: Histone-lysine N-methyltransferase NSD2 (Homo sapiens) (UniProt O96028)
# Assay: blockers of NSD2 H4 peptide methylation – biochemical, AlphaScreen, cherry-picked samples, dose response (AID 1053173);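 also: 0% = neutral control wells and -100% = positive control wells on each plate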
# Conditions: 120 min; series mostly up to 10 µM; activity change, negative = inhibition: at the top concentration
# Sequence of Histone-lysine N-methyltransferase NSD2 (Homo sapiens) (O96028 whole entry, looked up): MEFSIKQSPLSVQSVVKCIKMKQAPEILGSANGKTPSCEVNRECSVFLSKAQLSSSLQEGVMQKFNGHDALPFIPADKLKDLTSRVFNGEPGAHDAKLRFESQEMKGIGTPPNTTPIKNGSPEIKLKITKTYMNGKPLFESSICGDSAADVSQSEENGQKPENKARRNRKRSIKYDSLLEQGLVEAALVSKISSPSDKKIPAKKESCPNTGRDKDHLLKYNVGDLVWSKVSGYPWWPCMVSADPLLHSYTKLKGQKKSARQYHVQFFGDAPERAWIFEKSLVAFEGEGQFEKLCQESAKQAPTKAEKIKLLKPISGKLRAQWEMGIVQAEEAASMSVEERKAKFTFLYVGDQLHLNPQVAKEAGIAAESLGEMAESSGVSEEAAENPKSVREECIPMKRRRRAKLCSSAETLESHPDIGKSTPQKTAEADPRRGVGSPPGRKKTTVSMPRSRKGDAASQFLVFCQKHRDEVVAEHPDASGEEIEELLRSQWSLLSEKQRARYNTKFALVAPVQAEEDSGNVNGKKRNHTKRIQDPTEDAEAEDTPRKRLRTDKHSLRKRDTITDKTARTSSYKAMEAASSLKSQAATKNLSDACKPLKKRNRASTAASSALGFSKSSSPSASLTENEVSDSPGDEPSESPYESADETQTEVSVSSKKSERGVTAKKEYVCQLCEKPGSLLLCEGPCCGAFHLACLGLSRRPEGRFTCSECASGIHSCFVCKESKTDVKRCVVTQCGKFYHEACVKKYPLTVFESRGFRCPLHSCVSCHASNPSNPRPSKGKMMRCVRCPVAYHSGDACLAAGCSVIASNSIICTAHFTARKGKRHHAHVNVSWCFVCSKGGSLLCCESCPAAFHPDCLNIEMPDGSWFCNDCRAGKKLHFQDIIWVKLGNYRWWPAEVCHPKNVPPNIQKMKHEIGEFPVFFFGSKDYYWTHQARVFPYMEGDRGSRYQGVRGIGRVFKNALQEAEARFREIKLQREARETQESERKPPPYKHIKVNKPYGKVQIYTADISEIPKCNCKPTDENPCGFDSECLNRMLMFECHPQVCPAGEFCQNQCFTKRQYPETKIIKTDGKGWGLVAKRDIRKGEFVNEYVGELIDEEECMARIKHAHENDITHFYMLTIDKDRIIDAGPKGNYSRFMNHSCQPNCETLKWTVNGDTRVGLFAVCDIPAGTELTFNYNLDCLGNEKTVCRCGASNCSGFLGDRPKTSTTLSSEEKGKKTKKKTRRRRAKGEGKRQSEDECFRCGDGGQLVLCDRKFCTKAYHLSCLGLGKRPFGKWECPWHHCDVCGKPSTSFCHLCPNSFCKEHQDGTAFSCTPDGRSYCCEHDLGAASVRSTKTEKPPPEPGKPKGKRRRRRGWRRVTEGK
row,SMILES,"activity change, negative = inhibition [%]"
1,O=C(CSc1nc(-c2ccccc2)c(-c2ccccc2)o1)N1CCCCC1,4.5
2,CCOC(=O)c1ccc(N=c2scc(C)n2CC)cc1,-13.2
3,CC1(C)CC(N=C2C=CC3=NC45CCCCC4CC4=C(CCCC4)N5C3=C2)CC(C)(C)N1 (centres undefined),-4.28
4,COc1ccc(N=c2scc(C)n2CCCN2CCCC2=O)cc1,1.93
5,CCOC(=O)Nc1ccc(=O)n(Cc2c(Cl)cccc2Cl)c1,4.15
6,CN(C(=S)NC(=O)C1(C)CC1(Cl)Cl)c1ccccc1 (centres undefined),6.66
7,O=C(NNC(=O)c1ccc(Cl)nc1)c1ccc(Br)cc1,3.91
8,Oc1ccc(/C=N/N2CCOCC2)c(O)c1O,-4.15
9,Nc1cc(=O)[nH]c(SCC(=O)Nc2ccc(Cl)c(Cl)c2)n1,-0.598
10,Cc1ccc(NC(=S)N2CCC(NC(=O)c3ccc(F)cc3)CC2)cc1,4.5
11,COCC(C)n1c(SCC(=O)NC2CCCCC2C)nc2ccccc2c1=O (centres undefined),-6.67
12,Cc1cccc(-n2c(Cn3nc(C)c([N+](=O)[O-])c3C)n[nH]c2=S)c1,4.32
13,Cc1csc(SCC(=O)Nc2ccc3c(c2)OCCO3)n1,-0.732
14,COC(=O)c1ccccc1-c1ccc(C(c2c(C)[nH][nH]c2=O)c2c(C)[nH][nH]c2=O)o1,-2.23
15,Cc1[nH][nH]c(=O)c1C(c1ccc(-c2ccc(C(=O)O)cc2)o1)c1c(C)[nH][nH]c1=O,-3.01
16,Cc1cccc(C(=O)NCc2nnc(SCC(=O)Nc3nnc(C)s3)n2C)c1,3.02
17,O=c1c2cnn(-c3ccccc3)c2nc(-c2ccco2)n1-c1ccccc1,3.67
18,Cc1ccc(S(=O)(=O)NC(C(=O)N2CCN(S(=O)(=O)c3cccc(F)c3)CC2)C(C)C)cc1 (centres undefined),0.222
19,COc1ccccc1OCC(=O)Nc1ccc(S(=O)(=O)N2CCCC2)cc1,1.45
20,Cc1ccccc1NCC(=O)Nc1cc(S(=O)(=O)N2CCCCC2)ccc1C,-1.45
21,Cc1ccc(S(=O)(=O)N(C)CC(=O)NCCCn2ccnc2)cc1,-5.32
22,CN(c1ccccc1)c1ncnc2c1ncn2C,-5.28
23,COc1ccc2c(c1)Cc1sc(NC(C)=O)nc1-2,-4.87

row,SMILES,"activity change, negative = inhibition [%]"
1,Cc1nn(-c2ccccn2)c2c1C(=O)C(Br)CC2 (centres undefined),-4.7
2,CC(=O)c1ccc(N(CC(=O)NCCc2ccccc2)C(=O)c2csnn2)cc1,0.43
3,O=C(OCc1ccc([N+](=O)[O-])cc1)c1cc(=O)c2ccccc2o1,5.19
4,COc1ccccc1N(CC(=O)NCC1CCCO1)C(=O)CNS(=O)(=O)c1ccc(C)cc1 (centres undefined),1.22
5,O=C1c2ccccc2C(=O)N1CCC(c1ccc(F)cc1)c1ccco1 (centres undefined),1.01
6,COc1ccc(Cc2nnc(NC(=O)C3CC(=O)N(c4ccc(OC)cc4)C3)s2)cc1 (centres undefined),-0.048
7,O=C(CN(C(=O)c1csnn1)c1ccc(F)c(Cl)c1)NC1CCCCC1,0.495
8,Cc1nc(N)sc1-c1nnc(SCC(=O)Nc2ccccc2C(F)(F)F)n1C,-2.66
9,CC(C)(C)NC(=O)COC(=O)c1ccc2c(c1)C(=O)N(Cc1ccco1)C2=O,-1.9
10,CC1=NN(c2ccccc2)C(=O)/C1=C/N(C)C,-4.42
11,Cn1c(=O)[nH]c(=O)c2c1nc(N/N=C/c1ccncc1)n2Cc1ccc(F)cc1,1.06
12,Cc1ccc(-c2csc3nc(CN(C)Cc4ccccc4)[nH]c(=O)c23)cc1,-0.858
13,CCC(CC)c1nnc(NC(=O)CCS(=O)(=O)Cc2ccccc2)s1,0.024
14,CCCCn1cnc2c(=S)nc(N)[nH]c21,-2.03
15,CCn1cc(/C=N\NC(=O)C2(C)CC2(Cl)Cl)c(C)n1 (centres undefined),6.99
16,NNC(=O)c1nc(-c2ccccc2)cc(-c2ccccc2)n1,-1.02
17,CC12CCC(C)(c3nc4ccccc4nc31)C2(C)C,-0.479
18,Cc1cc(C)n(CCC(=O)N2CCN(S(=O)(=O)c3ccccc3)CC2)n1,5.12
19,Cc1cccc2c(N=NC(=O)c3ccc(NS(=O)(=O)c4cccs4)cc3)c(O)[nH]c12,-5.5
20,Cc1cc(S(=O)(=O)NCc2cccnc2)ccc1F,-2.37
21,O=C(COc1ncnc2c(Cl)cc(Cl)cc12)N1CCCCC1,-0.554
22,Cn1ncc2c(Nc3cccc4ccccc34)ncnc21,2.95
23,O=C(NCCN1CCOCC1)NC1(C(F)(F)F)Oc2ccccc2O1,-0.91

row,SMILES,"activity change, negative = inhibition [%]"
1,CCCCc1ccc(NC(=O)CSc2nc(=O)n(CCN(CC)CC)c3c2CCCC3)cc1,-5.12
2,Cc1cc(SCC(=O)Nc2cccnc2Cl)nc2ccccc12,0.285
3,COc1ccc(C(=O)Nn2c(SCC(=O)c3ccc(Cl)cc3)nc3ccccc3c2=O)cc1,-2.62
4,Cc1ccc(-c2cc(C(=O)N/N=C/c3ccccc3)n[nH]2)o1,-1.55
5,Cc1cc(=O)[nH]c(N/N=C/c2c(C)nn(-c3ccccc3Cl)c2Cl)n1,-1.01
6,Cc1ccc(O)c(NC(=O)c2cc3nc4c(c(C(F)(F)F)n3n2)CCc2ccccc2-4)c1,-1.53
7,O=C(Nc1cc(F)ccc1F)N1CCN(c2ccnc3cc(Cl)ccc23)CC1,-0.162
8,COc1ccc(C(=O)C(OC(=O)c2ccc(C)c(NC(C)=O)c2)c2ccccc2)cc1 (centres undefined),-3.15
9,COCCN(C(=O)CNC(=O)c1ccco1)C(C(=O)NC1CCCC1)c1ccc(OC)cc1 (centres undefined),0.585
10,CC1(C)NC(=O)N(CCCOc2ccccc2Br)C1=O,-1.93
11,CCOc1cc(NC2CS(=O)(=O)CC2O)c(OCC)cc1NC(=O)c1ccccc1 (centres undefined),-10.2
12,Cc1ccc(N2C(=O)N(CC(=O)Nc3cccc([N+](=O)[O-])c3C)C(=O)C2C)cc1 (centres undefined),-2.74
13,O=C(CC(=O)Nc1ccc(Cl)cc1)N/N=C\c1cccc(F)c1,7.1
14,O=C(NNC(=O)c1ccc(NC(=O)C2CC2)cc1)c1ccc(F)cc1,-4.45
15,CC1CCN(CCC(=O)Nc2ccccc2)CC1,-1.04
16,Cc1ccc(NC(=O)CCn2c(=O)oc3ccccc32)cc1,1.97
17,Cc1ccc(NC(=O)CCC(=O)OCC(F)(F)C(F)F)cc1,-4.16
18,CNS(=O)(=O)c1cc(NC(=O)CCCNC(=O)c2ccc(Cl)cc2)ccc1C,-3.69
19,CC1CCCCC12NC(=O)N(CC(=O)NC(=O)NCc1ccco1)C2=O (centres undefined),5.2
20,COc1cccc(CNC(=S)Nc2ccc(Cl)cc2C)c1,2.1
21,O=[N+]([O-])c1ccccc1-c1ccc(C(=S)N2CCCC2)o1,-6.85
22,Cn1cc(-c2ccccc2C(N)=O)c(=O)c2ccccc21,-1.88
23,CC1CCCC(NC(=O)COC(=O)c2c[nH]c(=O)[nH]c2=O)C1C (centres undefined),-1.68

# — PubChem BioAssay AID1053173 (Broad Institute, 2014)
